From PubChem BioAssay
A selection: hits, their analogues and other compounds. The true share with any hit is near 0.4%.
Ba CapD inh = Bacillus anthracis CapD inhibitors, primary screen, biochemical, fluorescence intensity. actives 0.23% (n = 140,000). z-score (concentration not given with the values). purified CapD enzyme, fluorescence intensity read-out; stronger effect = lower value. AID 492967, 2010. CapD gamma-glutamyltranspeptidase (Bacillus anthracis Ames Ancestor); in the data active = z-score mostly below about -2.9, no sharp cut-off; inactive = mostly above about -1.9
AID504770 = growth inhibition of E. coli YBA685, primary screen, V. cholerae RctB inhibitors; E. coli YBA685 rctB-dependent plasmid, OD600 growth, 3 h; stronger effect = lower value; z-score (test concentration not listed); actives 0.27% (n = 130,000); in the data active = z-score below about -2, passing the limit was not always enough
Numbers stand for hits; - = inactive; . = no result shown.

SMILES	Ba CapD inh	AID504770
O=c1cc(-c2ccccc2)c2ccc3c(c2o1)CN(Cc1ccc2c(c1)OCO2)CO3	-	-
Cc1csc(N2C(=O)C=CC2=O)c1C(=O)c1ccccc1	-	-
c1ccc(-c2nnsc2-c2nc3ccccc3[nH]2)cc1	-	-
CCc1ccc(NC(=O)CC(NCc2ccco2)C(=O)O)cc1 (configuration not stated)	.	-
O=S(=O)(c1cccs1)c1cccs1	-	-
Cc1nnn(C23CC4CC(CC(C(=O)N5CCCCCC5)(C4)C2)C3)n1	-	-
O=C(CC(c1cccs1)N1Cc2ccccc2C1=O)NCc1ccc(CN2CCOCC2)o1 (configuration not stated)	-	-
Cc1ccc(C(C)C)c(Oc2ccccc2NC(=O)c2cc(Br)cc(Br)c2O)c1	-	.
O=C(Nc1ccc(N2CCOCC2)cc1)Nc1ccc2nc(-c3ccco3)c(-c3ccco3)nc2c1	-	-
CCN(CCC#N)c1ccc(/C=C(\C#N)C(=O)NC(C)C)c(C)c1	.	-
CC(=O)NCC1OCCc2ccccc21 (configuration not stated)	-	-
CC1CCCC(NC(=O)CCCn2c3ccccc3c3cn[nH]c(=O)c32)C1C (configuration not stated)	-	-
O=C(NCc1ccccc1)N1CCN(C(c2ccc(F)cc2)c2ccc(F)cc2)CC1	-	-2.9
COCCN1C(=O)/C(=C/c2sccc2C)SC1=S	-	-
NC(CO)C(=O)NNCc1ccc(O)c(O)c1O (configuration not stated)	-	-
N#CC(C#N)=Cc1ccc(O)c(Cl)c1	-5.42	-
CN1CCC(=C2c3ccccc3CC(=O)c3sccc32)CC1	-	-
CC1CCN(c2nc3nonc3nc2Nc2ccc(F)cc2)CC1	.	-
C=CCn1cc(Cc2cn(CC=C)nc2C)c(C)n1	-	-
Cc1ccc(OCCNC(=O)c2ccc(NC(=O)CC#N)cc2)cc1	.	-
O=C1NC(=O)C(=Cc2ccc(Cl)cc2)C(=O)N1	-	.
CCN(CC)c1ccc(CNc2ccc3c(c2)ncn3C)cc1	-	-
Cc1cc2oc(=O)cc(CSc3ncccn3)c2cc1Cl	.	-3.1
O=c1c(=N\O)/c(=N/O)c(=O)c2ccccc12	-	-5.3
O=C1c2ccccc2CC(=O)c2sccc21	-6.8	.
SMILES	Ba CapD inh	AID504770
CCOC(=O)c1c[nH]c(=S)[nH]1	-	.
CCc1ccccc1NC(=O)CN1CCNCC1	.	-
CCn1c(CN2CCCCC2C)nc2c1c(=O)n(C)c(=O)n2C (configuration not stated)	-	-
C/C(C=Nc1ccccc1)=C\Nc1ccccc1	-5	-
Cc1ccc2nc(NCc3ccccc3)[nH]c2c1	-	-2.2
Cc1cc(C)c2cccnc2c1O	-	-2.4
CN(C)S(=O)(=O)c1cccc(CN2C(=O)NC(CCc3ccccc3)C2=O)c1 (configuration not stated)	.	-
O=S(=O)(CS(=O)(=O)Sc1ccc(Cl)cc1)Sc1ccc(Cl)cc1	-	-3.55
CCO/C=C1\SC(=S)N(c2ccc(Cl)cc2)C1=O	-	-
Cc1cc(C(N)=O)c(C)n1-c1ccc(-c2nc3ccccc3[nH]2)cc1	.	-
O=C(O)CSc1sc(=S)sc1SCC(=O)O	-5	-
CCS(=O)(=O)C1=NSC2=NC(=O)/C(=C\c3ccco3)C(=N)N21	-	-
COc1cc(OC)c(OC)cc1/C=C1/SC(=S)N(CC(=O)O)C1=O	-3.8	.
CS(=O)(=O)c1cnc(-c2ccc(OCC3CCCCO3)cc2)nc1-c1ccc(Cl)cc1 (configuration not stated)	-	.
O=C(Cn1ncc2c3ccccc3n(Cc3ccccc3)c2c1=O)NCCc1ccccc1	-	-
Cc1ccc(N2C(=O)/C(=C\c3ccc(-c4ccccc4C(=O)O)o3)C(=O)NC2=S)cc1	-	.
O=C1NC(=O)N(c2ccccc2F)C(=O)/C1=C/c1cn(CC(=O)N2CCCC2)c2ccccc12	-	-
CN1C(=O)/C(=C/c2ccc(I)o2)C(=O)NC1=S	-9.73	-
COc1nc(N)nc(SC)n1	-	.
N#CSC1C=CS(=O)(=O)C1 (configuration not stated)	-	-4.8
N#Cc1ccc(-c2ccc(F)cc2)n(Cc2ccc(Cl)c(Cl)c2)c1=O	-	.
CN(C)/C=C/c1snc(SCc2c(F)cccc2Cl)c1C#N	-	.
Cc1ccc(-c2nnc(N3CCCCC3)c3ccccc23)cc1C	-	-
CC(C)CNc1ncnc2c1sc1nc3c(cc12)COC(C)(C)C3	-	-
O=C(O)c1ccc([N+](=O)[O-])c2c1NC(c1ccc([N+](=O)[O-])cc1)C1CC=CC21 (configuration not stated)	-	.
SMILES	Ba CapD inh	AID504770
CCc1ccc(-n2c(=S)sc3c(=O)[nH]c(SCC4OCCO4)nc32)cc1	-	.
O=C(CC1(O)C(=O)N(Cc2cccc(F)c2)c2ccccc21)c1ccco1 (configuration not stated)	-	-
CC(=O)Nc1nnc(SCC#N)s1	-	-
N=C1SCC(=O)N1c1nccs1	-	-4.6
O=C(NCc1cc(F)cc2c1OCOC2)c1sc2ccccc2c1Cl	-	-
Cc1cccc(C2(c3cccc(C)c3)CC2C(=O)Nc2ccc(C#N)cc2)c1 (configuration not stated)	-	.
CC1C/C(=C/c2ccco2)C(C)N(C)C1 (configuration not stated)	-5.2	-
O=c1oc(-c2c(Cl)cccc2Cl)ns1	-	.
COc1ccc(CNC(C(=O)NC(N)=O)C(C)C)cc1OC (configuration not stated)	.	-
CC(NS(=O)(=O)c1cccc(Cl)c1)C(=O)N(C)C1CCN(C)CC1 (configuration not stated)	.	-5.3
Cn1c(=O)c2ncnnc2n(C)c1=O	.	-2.3
COc1cccc(NC(=O)c2oc3ccccc3c2NC(=O)c2cccs2)c1	-	-
CCc1[nH]c(=S)[nH]c(=O)c1C#N	-6.5	-
CNC(=O)c1cn(-c2ccccc2)c(=O)c2ccccc12	-	-
CSc1nc2c(=S)[nH]c(=S)[nH]c2s1	-5.47	-
CC(=O)Oc1ccccc1-n1c(C)nc(=O)c(-c2ccccc2)c1C	-	-4.5
CC(C)S(=O)(=O)C1=NSC2=NC(=O)/C(=C\c3ccco3)C(=N)N21	-3.8	-
Oc1c(Br)cc(Br)c2cccnc12	-	-
CCOC(=O)c1c[nH]c(=S)[nH]c1=O	-7.04	-
COc1ccc(/C=C2\N=C(c3ccc(Cl)cc3)N(c3ccccc3Cl)C2=O)cc1OC	-	.
CN(C1=CC(=O)c2ccccc2C1=O)c1ccccc1	-	-
O=c1c(=Nc2ccccc2O)c(=O)c2ccccc12	-	-
NNC(=O)C1COc2ccccc2O1 (configuration not stated)	-	.
CCc1cccc2c(CCNC(=O)COc3ccc(F)cc3F)c(C)[nH]c12	-	-
COc1ccc(OC(=O)c2ccc(Cl)cc2)cc1	-	-
SMILES	Ba CapD inh	AID504770
O=C1Oc2ccccc2C2c3sc(=O)[nH]c3SC(c3ccccc3)C12 (configuration not stated)	.	-
O=C(O)C(=O)/C=C(\O)c1ccccc1	-	-
CC(C)CS(=O)(=O)C1=NN2C(=N)/C(=C\c3ccco3)C(=O)N=C2S1	-4.13	-
C/C(=N\N1C(=O)c2ccccc2C1=O)C1C(=O)c2ccccc2C1=O	-	-
CC(=O)/C(=C/Nc1ccc(I)cc1)c1ccccc1	-	.
O=C1C=CC(=O)N1C1CC1	.	-6.05
CCCCOC(=O)Oc1cc2oc(=O)sc2cc1Br	-	-
O=S(=O)(CCSc1ccc(Cl)cc1)c1ccccc1	-	-
